Rows were chosen to be rich in hits. Some 4.1% of all compounds tested hit in one or more screens of this group.
BoNT-A LC inh2 = BoNT/A light chain protease inhibitors, primary screen, biochemical, flow cytometry, MLPCN library. Botulinum neurotoxin type A light chain protease (Clostridium botulinum A str. ATCC 3502). multiplex microsphere protease substrate cleavage. inhibition, % at 10 µM. 0.17% of 360,000 active. AID 588499, 2011
DUSP3 inh = VHR1 phosphatase inhibitors, primary screen, biochemical, absorbance, uHTS; Dual specificity protein phosphatase 3 (Homo sapiens), P51452; recombinant VHR phosphatase, pNPP absorbance; inhibition, % at 13.3 µM; 0.52% of 290,000 active; AID 1654, 2009; in the data active = inhibition above about 50%
Anthrax LF inh2 = Bacillus anthracis LF protease inhibitors, primary screen, biochemical, multiplex microsphere, MLPCN library | Lethal factor (Bacillus anthracis), P15917 | multiplex microsphere protease cleavage assay | inhibition, % at 10 µM | 0.12% of 360,000 active
MazF activator = activators of E. coli MazEF toxin-antitoxin RNase, primary screen, biochemical, fluorescence, uHTS | Endoribonuclease toxin MazF (Escherichia coli (strain K12)), P0AE70 | FAM/BHQ RNA-DNA oligo cleavage fluorescence, 5 h | activation, % at 20 µM | 0.32% of 350,000 active | AID 504720, 2011; in the data active = activation above about 50%
BoNT F protease = BoNT/F light chain protease inhibitors, primary screen, biochemical, flow cytometry, MLPCN library | Botulinum neurotoxin type F light chain protease (Clostridium botulinum) | Multiplex microsphere protease cleavage assay | inhibition, % at 10 µM | 0.22% of 360,000 active | AID 588497, 2011; in the data active = inhibition above about 35%, passing the limit was not always enough; inconclusive = no clear call, values can overlap the other calls
Autofluor counter = compound fluorescence in toxin protease inhibitor counterscreen; compound autofluorescence counterscreen, microsphere flow cytometry; active compounds read high; fluorescence intensity (no concentration beside the values); 3.1% of 360,000 active; AID 624483; in the data active = fluorescence intensity above about 16000; inconclusive = no clear call, values can overlap the other calls
Numbers stand for hits; 0 = inactive; ? = inconclusive; - = not tested or not shown. Cut-off read from the data, not from the text of the source, unless noted: active = inhibition above about 30%; inconclusive = no clear call, values can overlap the other calls; inactive = below that.

SMILES	BoNT-A LC inh2	DUSP3 inh	Anthrax LF inh2	MazF activator	BoNT F protease	Autofluor counter
CN(C)c1ccc(CN(C(=O)COc2ccc(F)cc2)C2CCS(=O)(=O)C2)cc1 (configuration not stated)	0	0	0	0	0	20985
CCCC1=C(C(=O)OCC)C(/C=C/c2ccccc2)n2ncnc2N1 (configuration not stated)	?	0	0	0	0	21846
Cc1cn([C@H]2C[C@H](O)[C@@H](CNCc3cccn3-c3nccs3)O2)c(=O)[nH]c1=O	0	-	0	0	0	0
O=C(O)CCCC(=O)Nc1cccc(-c2nc3ccccc3[nH]2)c1	0	0	0	0	0	16669
COCCCNC(=O)C1C2C=CC3(CN(Cc4ccc(C)cc4)C(=O)C13)O2 (configuration not stated)	0	0	0	0	0	23422
CCN(CC)Cc1c(O)ccc2occ(C(=O)c3ccccc3)c12	0	0	0	0	?	0
NC(c1ccccc1)c1cccs1 (configuration not stated)	0	-	0	-	0	0
COC(=O)c1[nH]c(C)c(/C(O)=C2\C(=O)C(=O)N(CCN(C)C)C2c2cccs2)c1C (configuration not stated)	0	0	0	0	0	20496
CCOC(=O)N1CCN(CC(=O)N2c3ccccc3CC2C)CC1 (configuration not stated)	0	0	0	0	0	25433
Cc1ccccc1-c1ccc(=O)n(CC(=O)Nc2ccc(N3CCOCC3)cc2)n1	?	0	0	0	0	20524
CCOC(=O)N1CCN(C(=O)C2CCC(=O)N(CCCN3CCCC3=O)C2)CC1 (configuration not stated)	0	0	0	0	0	0
COc1ccc(C(=O)OCC(=O)c2cc(OC)ccc2OC)c(OC)c1	0	0	0	0	0	0
Cc1ccc(-n2ncc3c2CCCC3NC(=O)CCn2ccnc2C)cc1C (configuration not stated)	0	0	0	0	0	0
CCOCCCNC(=O)c1ccc(N(C)S(=O)(=O)c2ccc(OC)cc2)cc1	0	0	0	0	0	0
Cc1cc(=O)oc(C)c1C(=O)NCCN1CCOCC1	?	0	0	0	0	22773
c1ccc(CNn2nnnc2-c2ccccc2)cc1	0	0	0	0	0	19323
CC1(C)CC(=O)C2=C(C1)c1c(ccc3ccccc13)NC2c1ccc(C(=O)O)cc1 (configuration not stated)	0	0	0	0	0	0
COc1cc(C2CC(=O)N(CC(=O)NCc3ccco3)c3ccccc3S2)cc(OC)c1OC (configuration not stated)	0	0	0	0	0	24105
CC1(C)CC(=O)c2c(oc3cc(O)c(O)cc23)C1	0	0	0	0	0	17024
O=C(COc1ccc(CNC[C@H]2O[C@@H](n3ccc(=O)[nH]c3=O)[C@H](O)[C@@H]2O)cc1)Nc1nccs1	0	-	0	-	0	0
CC(=O)c1cnc2nc(C(F)(F)F)nn2c1C	0	0	0	80	0	0
Cc1ccc(/C=C2\SC(=S)N(C3CCS(=O)(=O)C3)C2=O)o1 (configuration not stated)	35	0	0	0	0	0
CC1(C)Cc2nc3oc4c(NCCCN5CCOCC5)ncnc4c3cc2CO1	0	0	0	0	?	0
COc1ccc(-c2nc(CS(=O)CC(=O)NCCCN3CCOCC3)c(C)o2)cc1OC (configuration not stated)	0	56.7	0	0	0	0
CCCC(C(=O)NCC1CCCO1)N(C(=O)CNS(=O)(=O)c1ccccc1)c1ccc(F)cc1 (configuration not stated)	0	58	0	0	0	0
SMILES	BoNT-A LC inh2	DUSP3 inh	Anthrax LF inh2	MazF activator	BoNT F protease	Autofluor counter
Cc1ccc(S(=O)(=O)N2CCN(c3nc(CN4CCCC4)nc4sc(C)c(C)c34)CC2)cc1	0	-	0	0	0	0
O=C(Nc1ccc(Cl)cc1F)c1cccc2ccccc12	0	0	0	0	0	0
CN(/N=C/c1ccncc1)c1cnn(-c2ccc(F)c(Cl)c2)c(=O)c1Cl	0	0	0	0	0	20433
Nc1ncnc(Nc2cccc(C(F)(F)F)c2)n1	?	0	0	0	0	17187
COc1ccc(/C=C2\CCCC(C(=O)C(F)(F)F)=C2O)cc1OC	-	0	-	-	-	-
CCOC(=O)C1C(=O)CC(C)(O)C(C(=O)OCC)C1c1ccccc1OC (configuration not stated)	0	0	0	0	0	21006
O=[N+]([O-])c1cc([N+](=O)[O-])c2oc(-c3ccccc3)c(Br)c2c1O	0	0	0	0	0	0
COCCN(CCOC)C(=O)CC(=O)N(CCOC)CCOC	0	0	0	0	0	19259
CCc1cccc(N=c2c([N+](=O)[O-])nn(-c3ccc(Cl)cc3)n2O)c1	0	0	0	0	0	22799
Cc1ccc(C(=O)Nc2cccnc2)cc1Cl	0	0	0	0	?	0
CCn1c(CNC(=O)c2cccs2)nnc1SCC(=O)Nc1ccc(Cl)cc1	0	0	0	0	0	17189
COc1ccccc1/C=C/C(=O)c1ccccc1	0	0	0	0	?	0
Cc1nn(CC(=O)Nc2ccc3c(c2)nc(CCN2CCCCC2)n3C)c(=O)c2ccccc12	0	0	0	0	0	20530
O=C(COC(=O)CCC(=O)c1cccs1)Nc1ccc(F)c(F)c1F	0	-	0	0	0	0
COc1ccc2oc(=O)cc(CN3CCN(Cc4ccc(OC)c(OC)c4OC)CC3)c2c1	0	0	0	0	0	0
CCOC(=O)N1CCN(C(=S)NC(C)(C)C)CC1	0	0	0	0	0	22858
CCO/C=C1/C(=O)N(C(C)=O)c2ccccc21	?	0	0	0	0	22792
CC(=O)N(CCC1(C(C)C)CCOC(C)(C)C1)Cc1ccco1 (configuration not stated)	?	0	0	0	0	19564
COc1ccc(CNCC(O)(c2ccccc2)c2ccc(F)cc2)cc1 (configuration not stated)	0	0	0	0	0	0
C[C@H]1COC(=O)[C@H](CC(=O)OC(C)(C)C)C/C=C\C[C@H](CC(=O)N(CCO)Cc2ccccc2)C(=O)N1	0	-	0	0	0	0
COc1cccc(-c2nc(CS(=O)(=O)CC(=O)Nc3ccccc3Cl)c(C)o2)c1	0	0	0	0	0	0
CCOC(=O)N1CCC(n2c(=S)[nH]c3cc(OCC)c(OCC)cc3c2=O)CC1	?	0	0	0	0	18805
C/C(Cn1cnc([N+](=O)[O-])n1)=N\NC(=O)c1ccc(F)cc1	0	0	0	0	0	0
O=C(/C=C/c1ccccc1)N1CCCN(C(=O)/C=C/c2ccccc2)CC1	0	0	0	0	0	20323
O=S(=O)(NCc1ccccn1)c1ccccc1	0	0	0	0	0	0
Cn1c(CN2CCCCC2)nc2cc(NC(=O)c3ccc(Cl)cc3)ccc21	0	0	0	0	0	20694
O=C(NNC(=O)c1cccs1)c1ccco1	0	0	0	0	0	0
